Compounds with a hit are over-represented: about 10% of the library has one in this group of screens.
MmCpn inh – Inhibitors of TCP-1 ring complex (TRiC) of Methanococcus maripaludis (MmCpn): qHTS; Chaperonin Mm-Cpn (Methanococcus maripaludis); purified Mm-Cpn ATPase, ADP Transcreener TR-FRET; Potency, µM (highest dose often 76.9 µM), hits mostly inhibitors; 330,000 compounds, 0.031% hits; AID 504842, 2011; also: nearly all actives have a fitted effect of over 80% in size
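Inhibition of chaperonin ATP hydrolysis is measured as reduced ADP production, detected by competitive TR-FRET in which signal falls with ADP. Final enzyme 25 nM and ATP 10 uM, reacted 30 min at 37°C.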
CCT modulator – High-Throughput Screening for Modulators of Cytosolic Chaperonin Activity. purified chaperonin ATPase assay, HTRF ADP detection, 30 min. activity change, % (no concentration beside the values), hits read low. 360,000 compounds, 0.3% hits; in the data active = activity change below about -30%
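We incubate TRiC, 40 or 20 nM final, with library compounds at 76 uM and 10 uM ATP for 30 min at 37 °C. ADP formed is detected with Transcreener HTRF reagents after 30 min at room temperature.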
Sfp inh – qHTS Assay for Inhibitors of Bacillus subtilis Sfp phosphopantetheinyl transferase (PPTase) | 310,000 compounds, 3.5% hits | 4'-phosphopantetheinyl transferase ffp (Bacillus subtilis), Q9F4F7 | Biochemical Sfp PPTase activity, qHTS | Potency, µM, actives largely listed as inhibitors;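 also: the enzyme is Sfp with the accession as filed and its product quenches rhodamine fluorescence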
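Compounds were incubated with enzyme (final 15 nM) for 15 min at room temperature before substrate addition started the reaction. Fluorescence at 525 nm excitation, 598 nm emission was recorded immediately and after 30 minutes.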
G9a inh – qHTS Assay for Inhibitors of Histone Lysine Methyltransferase G9a; G9a H3K9 monomethylation, AlphaScreen, 2 h; Histone-lysine N-methyltransferase EHMT2 (Homo sapiens), Q96KQ7; Potency, µM (doses to about 102 µM), most hits filed as inhibitors; 350,000 compounds, 8.8% hits; also: nearly all actives have a fitted effect of over 75% in size
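Signal arises when biotinylated H3K9 peptide, once monomethylated, bridges streptavidin donor and antibody-captured acceptor beads. Enzyme at 20 nM was preincubated 15 min with test compounds; peptide 500 nM and SAM 20 uM then reacted for 2 h.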
PLK1 PBD inh – qHTS for Inhibitors of PLK1-PDB (polo-like kinase 1 - polo-box domain): Primary Screen; Potency, µM, usual class: inhibitors; 360,000 compounds, 2.8% hits; Plk1 PBD binding of FITC phosphopeptide, fluorescence polarization; Serine/threonine-protein kinase PLK1 (Homo sapiens), P53350; also: series mostly up to about 57 µM; nearly all actives have a fitted effect of over 65% in size
Target sequence (P53350 whole entry, looked up, the tested form may be a part): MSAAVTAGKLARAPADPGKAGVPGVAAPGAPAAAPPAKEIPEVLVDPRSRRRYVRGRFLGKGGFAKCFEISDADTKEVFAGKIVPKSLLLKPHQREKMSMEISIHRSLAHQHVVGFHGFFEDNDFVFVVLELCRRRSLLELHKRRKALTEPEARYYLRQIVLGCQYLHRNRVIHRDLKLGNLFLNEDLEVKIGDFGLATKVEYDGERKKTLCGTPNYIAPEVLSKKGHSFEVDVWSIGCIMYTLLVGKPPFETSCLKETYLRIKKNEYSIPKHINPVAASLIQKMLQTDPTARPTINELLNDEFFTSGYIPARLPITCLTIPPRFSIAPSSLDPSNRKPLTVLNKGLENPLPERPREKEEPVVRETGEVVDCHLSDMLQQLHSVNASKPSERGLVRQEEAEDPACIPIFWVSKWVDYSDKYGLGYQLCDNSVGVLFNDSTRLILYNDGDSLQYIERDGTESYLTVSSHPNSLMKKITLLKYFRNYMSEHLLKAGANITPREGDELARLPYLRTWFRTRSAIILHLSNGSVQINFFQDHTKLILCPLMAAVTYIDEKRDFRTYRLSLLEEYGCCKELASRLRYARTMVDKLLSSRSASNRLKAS
VDR inhibitor – Inhibitors of the vitamin D receptor (VDR): qHTS; Vitamin D3 receptor (Homo sapiens), P11473; VDR-SRC2-3 peptide fluorescence polarization, 2 h; Potency, µM, most hits filed as inhibitors; 400,000 compounds, 0.93% hits
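Signal is fluorescence polarization, reporting how far test compounds block the interaction of VDR with the SRC2-3 coregulator peptide after a 2 h room-temperature incubation.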
Numbers stand for hits; [ ] = remark or other dose. Unless noted, calls follow the shape of the dose curve; as a rule, active = well fitted curve in the direction sought with a large enough effect; inconclusive = small, poorly fitted or top-dose-only effect, or another doubt; inactive = no such curve, though single readings can be large; an effect the other way counts as inactive or inconclusive.

How did O=C(CC(Nc1ccc(F)cc1)C(=O)OCC(=O)c1cccs1)c1ccccc1 (stereo unspecified) do in these assays?
MmCpn inh: inactive; CCT modulator: inactive; Sfp inh: 35µM; G9a inh: inconclusive; PLK1 PBD inh: inactive; VDR inhibitor: inactive

How did O=C(NCc1ccccc1Cl)c1ccc(NC(=O)c2nsc3ccccc23)cc1 do in these assays?
G9a inh: inactive; VDR inhibitor: inactive

How did COc1ccc(S(=O)(=O)c2c(O)c3ccc(C(=O)Nc4cccc(F)c4)cc3[nH]c2=O)cc1 do in these assays?
MmCpn inh: inactive; CCT modulator: inactive; Sfp inh: inactive; G9a inh: inconclusive; PLK1 PBD inh: inactive; VDR inhibitor: inconclusive

What do the screens show for `CCSc1ncc(Cl)c(C(=O)Nc2nnc(CC)s2)n1`?
G9a inh: inconclusive; VDR inhibitor: inactive

How did COCCCn1c(C(=O)Nc2ccc3c(c2)OCO3)cc2c(=O)n3ccccc3nc21 do in these assays?
MmCpn inh: inactive; CCT modulator: inactive; Sfp inh: inactive; G9a inh: inactive; PLK1 PBD inh: 2.99µM; VDR inhibitor: inconclusive

How did COc1cc(CNC2CCCC2)c(Br)cc1OC1CCCC1 do in these assays?
MmCpn inh: inactive; CCT modulator: inactive; Sfp inh: inactive; G9a inh: inactive; PLK1 PBD inh: inactive; VDR inhibitor: inactive

How did CC(=O)NC1C(OCc2ccccc2)OC2COC(c3ccccc3)OC2C1OCC(=O)O (stereo unspecified) do in these assays?
MmCpn inh: inactive; CCT modulator: inactive; Sfp inh: inactive; G9a inh: inactive[12.7 µM]; PLK1 PBD inh: 21µM; VDR inhibitor: inactive

How did COc1ccc(Cl)cc1NC(=O)N1CCN(S(=O)(=O)c2ccc3c(ccn3C)c2)CC1 do in these assays?
G9a inh: inactive; VDR inhibitor: inactive

How did Cc1ccc(C(=O)/C=C/c2ccc(Br)cc2)o1 do in these assays?
MmCpn inh: inactive; CCT modulator: inactive; Sfp inh: inactive; G9a inh: inactive[0.501 µM]; PLK1 PBD inh: inactive; VDR inhibitor: inconclusive

What do the screens show for `CCn1c(N)c(C(=O)NCc2ccco2)sc1=S`?
MmCpn inh: inactive; CCT modulator: inactive; Sfp inh: 22µM; G9a inh: 10µM; PLK1 PBD inh: 24µM; VDR inhibitor: inactive

Results for CCC(c1nnnn1Cc1ccccc1)N1CCN(C(=O)c2ccco2)CC1 (stereo unspecified) ?
MmCpn inh: inactive; CCT modulator: inactive; Sfp inh: inactive; G9a inh: 79µM; PLK1 PBD inh: inactive; VDR inhibitor: inactive

How did COc1ccccc1C(=O)N/C(=C\c1cn(C)c2ccccc12)C(=O)NCCCN1CCOCC1 do in these assays?
MmCpn inh: inactive; CCT modulator: inactive; Sfp inh: inactive; G9a inh: inactive[0.0925 µM]; PLK1 PBD inh: inactive; VDR inhibitor: inactive

How did COC(=O)c1cc2oc(C)cc2n1CC(=O)Nc1ccc(C)cc1C do in these assays?
G9a inh: inactive; VDR inhibitor: inactive

What do the screens show for `CC12CCC3c4ccc(OCc5ccccc5)cc4CCC3C1CC(O)C2O` (stereo unspecified)?
Sfp inh: inactive; G9a inh: inactive[2.33 µM]; VDR inhibitor: inactive

Results for Cc1cccc(N2C(=O)C3CCCN3C2=S)c1 (stereo unspecified) ?
MmCpn inh: inactive; CCT modulator: inactive; Sfp inh: inactive; G9a inh: 45µM; PLK1 PBD inh: 13µM; VDR inhibitor: inactive

What do the screens show for `COc1ccccc1C(=O)NNC(=O)C(=O)NCc1ccccc1`?
MmCpn inh: inactive; CCT modulator: inactive; Sfp inh: inactive; G9a inh: 28.2µM; PLK1 PBD inh: inactive; VDR inhibitor: inactive

Results for COc1ccc(-c2cn(-c3ccc(C)cc3)c(S(=O)(=O)CC(=O)Nc3ccccc3)n2)cc1 ?
G9a inh: inconclusive; VDR inhibitor: inactive

Screens from PubChem BioAssay.
